Source: PubChem BioAssay
BAZ2B block: BAZ2B (human) inhibition. AlphaScreen BAZ2B-H3K14Ac peptide displacement. Potency, µM (titrated, usually from 114 µM), for the others: at the highest dose activity change, negative = inhibition, usual class: inhibitors. AID 504333. hit rate 4.4% among 360,000; further: potency means the concentration at half of the fitted maximal effect; on the % scale 0 is the no-effect control and ±100 the full control effect; nearly all actives have a fitted effect of over 60% in size
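AlphaScreen displacement of biotin-H3(5-23)K14Ac peptide (50 nM final) from BAZ2B (50 nM final) in PBS pH 7.4, 0.01% Tween-20; complex preformed 30 min RT, then compounds (top 110 uM) 30 min RT, beads 20 min dark.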
G9a inh: G9a (human) methyltransferase inhibition. Q96KQ7. G9a H3K9 monomethylation, AlphaScreen, 2 h. Potency, µM (highest dose often 102 µM), without a hit: top-dose activity, negative = inhibition, hits mostly inhibitors. hit rate 8.8% among 350,000. AID 504332; further: potency means the concentration at half of the fitted maximal effect; on the % scale 0 is the no-effect control and ±100 the full control effect; nearly all actives have a fitted effect of over 75% in size
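G9a (20 nM) was preincubated 15 min with compound, then reacted 2 h at room temperature with 500 nM biotin-H3K9 peptide and 20 µM SAM. Monomethyl-H3K9 detected by AlphaScreen using anti-H3K9me1 antibody.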
PLK1 PBD inh: blocks phosphopeptide binding to human PLK1 polo-box domain. Potency, µM, without a hit: max response, negative = inhibition, most hits filed as inhibitors. P53350. Plk1 PBD binding of FITC phosphopeptide, fluorescence polarization. hit rate 2.8% among 360,000; further: potency means the concentration at half of the fitted maximal effect; series mostly up to about 57 µM; on the % scale 0 is the no-effect control and ±100 the full control effect; nearly all actives have a fitted effect of over 65% in size
PI5P4K alpha inh: blocks human PI5P4K alpha kinase activity; P48426; max response, %; AID 652105; hit rate 1.2% among 330,000; PI5P4Kalpha enzyme, ADP-Glo luminescence, 60 min; active compounds read low; active means max response of -50% or lower; inconclusive means between -30% and -50%; inactive means -30% or higher; further: value at the top dose of about 77 µM; on the % scale 0 is the no-effect control and ±100 the full control effect
Target sequence (P48426 whole entry, looked up): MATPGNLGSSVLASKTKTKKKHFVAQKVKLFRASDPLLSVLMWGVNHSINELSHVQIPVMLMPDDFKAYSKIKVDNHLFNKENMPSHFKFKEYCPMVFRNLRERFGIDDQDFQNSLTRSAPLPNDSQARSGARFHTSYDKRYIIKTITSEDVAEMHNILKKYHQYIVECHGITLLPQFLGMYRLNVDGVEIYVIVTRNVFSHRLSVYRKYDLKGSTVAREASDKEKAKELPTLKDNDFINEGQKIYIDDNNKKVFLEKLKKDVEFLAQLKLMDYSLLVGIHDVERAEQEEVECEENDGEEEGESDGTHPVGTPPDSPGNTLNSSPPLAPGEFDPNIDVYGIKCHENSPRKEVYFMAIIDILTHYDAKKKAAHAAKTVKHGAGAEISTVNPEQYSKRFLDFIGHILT
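Compounds were pin-transferred onto PI5P4Kalpha and substrate in HEPES pH 7.4 buffer with EGTA, CHAPS and 5% DMSO. ATP (5 microM final) started the reaction, which ran 60 minutes at room temperature before ADP-Glo detection.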
JMJD2A Tudor: JMJD2A Tudor domain (human) inhibition. O75164. AlphaScreen JMJD2A-Tudor / H3K4me3 peptide binding. Potency, µM (top dose mostly 114 µM), for the others: at the top dose activity change, negative = inhibition, most hits filed as inhibitors. hit rate 4.4% among 390,000. AID 504339; further: potency means the concentration at half of the fitted maximal effect; on the % scale 0 is the no-effect control and ±100 the full control effect; nearly all actives have a fitted effect of over 50% in size
HP1b chromo inh: HP1-beta chromodomain-methylated histone interaction inhibition; P83916; AlphaScreen HP1-beta / biotin-H3K9me3 peptide binding; Potency, µM (series often up to 114 µM), inactives show at the highest dose activity change, negative = inhibition, actives largely listed as inhibitors; hit rate 0.56% among 390,000; AID 540317; further: potency means the concentration at half of the fitted maximal effect; nearly all actives have a fitted effect of over 70% in size
Target sequence (P83916 whole entry, looked up): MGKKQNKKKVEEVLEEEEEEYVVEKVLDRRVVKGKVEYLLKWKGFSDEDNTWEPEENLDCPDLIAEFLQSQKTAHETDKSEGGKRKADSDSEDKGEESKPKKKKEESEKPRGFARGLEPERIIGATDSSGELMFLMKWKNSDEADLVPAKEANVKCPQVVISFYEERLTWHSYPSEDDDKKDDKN
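HP1-beta protein (50 nM final) preincubated 30 min at room temperature with biotinylated H3(1-18)K9me3 peptide (50 nM) in PBS pH 7.4, 0.01% Tween-20, then compound added for 30 min. AlphaScreen streptavidin donor/nickel chelate acceptor beads (10 ug/mL final), 30 min dark, luminescence read.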
* marks the source's active call; other numbers are inactive results; ? = inconclusive; / = no result given; ! = a repeat was not active; [ ] = dose if it differs, or a comment. Hits are enriched below; roughly 12% of the tested compounds scored in any of these assays. Unless noted, the call rests on the fitted dose curve; in most records, active means well fitted curve in the direction sought with a large enough effect; inconclusive means small, poorly fitted or top-dose-only effect, or another doubt; inactive means no such curve, though single readings can be large; an effect the other way counts as inactive or inconclusive.

SMILES	BAZ2B block	G9a inh	PLK1 PBD inh	PI5P4K alpha inh	JMJD2A Tudor	HP1b chromo inh
Cc1cc(C)c(OCCCCN2CCNCC2)c(C)c1	?	?	-1.9%	0.0	-8.1%	18.5%
O=C1/C(=C/c2ccc(F)cc2)SC(=S)N1Nc1ncc(C(F)(F)F)cc1Cl	-3.7%	44.7µM*	-27.6%	/	63.1µM*	-5.4%
COc1ccc(CCN2CC(C(=O)NCc3cn(C)nc3C)CCC2=O)cc1 (configuration not stated)	/	/	-10.9%	-0.3	/	/
CC(C)(C)c1cc(-c2csc(Nc3ccccc3)[n+]2Cc2ccc(C(=O)O)cc2)cc(C(C)(C)C)c1O	39.8µM*	39.8µM*	21.2µM*	-10.2	39.8µM*	44.7µM*
Nc1nc(-c2ccc(-c3ccccc3)cc2)cs1	-32.2%	44.7µM*	-20.2%	0.0	-23.1%	-8.3%
Cc1ccnc2ccc(P(=O)(c3ccccc3)c3ccccc3)cc12	-15.9%	9.4%	/	/	/	/
CC(=O)Nc1ccc(NC2=CC(=O)c3ccccc3C2=O)cc1	12.6µM*	2µM*	-7.7%	-3.5	25.1µM*	-30.0%
Cc1cc2c(s1)c1cnn(Cc3c(Cl)cccc3Br)c(=O)c1n2C	/	/	/	/	-5.5%	/
COc1cc(C(O)c2nc(-c3cccc4cccnc34)cs2)ccc1F (configuration not stated)	/	/	5.7%	12.0	/	/
CCC(C)(C)n1nnnc1C(c1ccc2ncccc2c1)N1CCN(c2nc3ccccc3s2)CC1 (configuration not stated)	-9.5%	?	4.1%	/	-35.9%	2.2%
C/C=C/Cn1c(N(C)Cc2ccccc2)nc2c1c(=O)[nH]c(=O)n2C	-27.6%	50.1µM*	1.5%	-4.4	-18.4%	20.4%
CC1(C(=O)Nc2ccc3ccccc3c2)CCC(=O)N1CCCn1ccnc1 (configuration not stated)	/	/	-13.4%	1.4	/	/
Cc1sc2ncnc(N/N=C/c3ccc(O)cc3)c2c1C	-29.6%	8.6%[59 µM]	-3.0%	-11.9	-19.0%	9.8%
CN1CCO[C@H](c2ccccc2)c2ccccc2C1	/	26.1%[21.5 µM]	/	/	/	/
CSc1nc2c(=S)[nH]c(=S)[nH]c2s1	/	/	21.2µM*	?	/	/
CCC(C(=O)NC1CCCC1)n1c(C2CCCC2)nc2ccccc21 (configuration not stated)	/	/	0.6%	0.3	/	/
O=C(NCCN1CCOCC1)C1CC(=O)N(c2cccc(C(F)(F)F)c2)C1 (configuration not stated)	-4.4%	-9.4%	1.1%	-6.0	-12.4%	12.9%
CCN(c1ccc(NC(=O)COC(=O)C2CCN(c3ccc(C(F)(F)F)cn3)CC2)cc1)C(C)C	/	/	-6.6%	0.0	10µM*	?
CCOc1ccc(N2C(=O)CC(NCc3ccc(S(N)(=O)=O)cc3)C2=O)cc1 (configuration not stated)	-2.4%	-35.0%	10.6µM*	-12.8	-17.6%[11.4 µM]	-5.8%
CCOc1cccc(-c2cc(C(=O)Nc3ccon3)c3ccccc3n2)c1	-4.6%	20µM*	-8.1%	-10.4	-24.6%	18.0%
O=C(O)CCc1nn2c3ccccc3n(CC(=O)O)c2nc1=O	2.4%	50.1µM*	-15.1%	-3.2	-1.4%	22.0%
CCCCN1C(=O)C(O)(c2c[nH]c3ccccc23)c2cc(Br)ccc21 (configuration not stated)	?	-40.7%[59 µM]	/	/	-32.1%	-1.2%
c1ccc(N/N=C(\Cc2ncc[nH]2)c2ccccc2)cc1	?	2.82µM*	-20.1%	1.1	-27.8%[57.1 µM]	?
Clc1ccc(-c2cn3cc(Cl)ccc3n2)cc1	-0.7%	6.8%	-8.6%	-0.8	-7.7%	27.6%
COC(=O)c1ccccc1N(C)S(=O)(=O)c1cc2c3c(c1)CCC(=O)N3CCC2	-7.7%	-8.1%	-11.9%	-4.1	-17.2%	9.3%
SMILES	BAZ2B block	G9a inh	PLK1 PBD inh	PI5P4K alpha inh	JMJD2A Tudor	HP1b chromo inh
Cn1c(=O)c2cc(S(=O)(=O)Nc3cccc(F)c3)ccc2n(C)c1=O	6.3%	?	-3.3%	-2.4	-13.0%	35.9%
CCN(Cc1ccc(Br)s1)C(=O)CSc1nnc(C2CC2)n1C1CC1	/	/	-0.1%	-2.2	/	/
COCCN(C(=O)C1CCC1)c1nnc(-c2cccnc2)s1	-19.7%	1.0%[59 µM]	-23.3%	1.4	-5.8%	55.4%
COc1cc(Cl)c(C)cc1NC(=S)NN	-18.2%	6.31µM*	26.7µM*	-13.0	?	-27.7%
COc1cc(/C=C2\SC(N)=NC2=O)cc(Cl)c1O	-36.8%	7.6%[0.501 µM]	26.4%	-76.4*	-9.9%	27.4%
CCOc1ccccc1N1CCN(C(=S)NCc2ccccc2)CC1	-13.5%	-47.1%	-12.5%	7.0	-16.0%	7.3%
O=C(NCc1ccc2c(c1)OCO2)C1CCCN(S(=O)(=O)c2cccc3nonc23)C1 (configuration not stated)	-2.9%	-22.5%[59 µM]	26.7µM*!	?	-26.0%[11.4 µM]	-4.6%
Cc1ccc(NC(=O)/C=C\C(=O)N(c2ccc(C(C)C)cc2)C(C(=O)NCc2ccco2)c2ccc(Cl)cc2)cc1 (configuration not stated)	-17.3%	?	/	/	-27.5%	24.3%
CCOc1cc(N2CCOCC2)c(OCC)cc1NCC(=O)N1CCN(Cc2ccccc2)CC1	20µM*	/	2.2%	2.1	0.794µM*	20µM*
O=C(NCCc1ccccc1)/C(=C/c1ccco1)c1ccccc1	?	10µM*	-12.4%	-22.4	-32.7%	-18.0%
COc1ccc(NC(=O)c2ccc(N3C(=O)C4CC=C(Cl)CC4C3=O)cc2)cc1 (configuration not stated)	?	-45.6%	-0.1%	-51.2*	-18.9%	48.5%
CSC1=N/C(=C\c2ccc(C)o2)C(=O)S1	44.7µM*	12.6µM*	-12.9%	4.1	?	-66.0%
CCCN1CNc2c(c(=O)[nH]c(=S)n2CCc2cccc(OC)c2)C1	/	/	/	/	-22.4%	30.0%
CCC(C)Nc1nc(-c2ccc3c(c2)NC(=O)CO3)cs1 (configuration not stated)	?	50.1µM*	29.9µM*	2.5	?	-0.9%
CC1(C)CC(=O)C2=C(C1)NC(SCC(N)=O)=C(C#N)C21CCCCC1	9.8%	-10.6%[59 µM]	-17.2%	-11.4	-4.6%	-3.3%
O=c1cc(CN2CCN(c3ccccc3O)CC2)nc2sccn12	-2.5%	-9.9%	-11.4%	-18.8	?	9.4%
COc1cccc(NS(=O)(=O)c2ccc3c(c2)CCC(=O)N3)c1	/	/	/	/	-2.7%	/
